Measurements published in PubChem BioAssay (NCI).
This is part of a sample that, as a whole, favours compounds with a hit. Of some 83,000 tested, about 20% had one in any assay.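 Results are percent growth after 48 hours of single-concentration exposure. 100 means growth as in untreated cells, lower positive values show inhibition; negative values down to -100 show cell death.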 A number with no mark means an inactive call. Activity calls are given as the source filed them. How the source made its calls: active means growth percent below 10; inactive means the rest.

Columns and labels:
Experiment in all cases: NCI-60 one-dose screen, 48 h (100 = growth as untreated, 0 = no growth, -100 = all killed)
SK-MEL-2 melanoma = conditions: 10 µM unless noted
EKVX NSCLC = conditions: 10 µM unless noted
SN12C renal = conditions: 10 µM unless noted
UO-31 renal = conditions: 10 µM unless noted
TK-10 renal = conditions: 10 µM unless noted
ACHN renal = conditions: 10 µM unless noted
CAKI-1 renal = conditions: 10 µM unless noted
CCRF-CEM leukemia = conditions: 10 µM unless noted
MOLT-4 leukemia = conditions: 10 µM unless noted
SR leukemia = conditions: 10 µM unless noted
RPMI-8226 leukemia = conditions: 10 µM
OVCAR-5 ovarian = conditions: 10 µM unless noted
OVCAR-4 ovarian = conditions: 10 µM unless noted
IGROV1 ovarian = conditions: 10 µM unless noted
OVCAR-3 ovarian = conditions: 10 µM unless noted
HS 578T breast = conditions: 10 µM unless noted
NCI/ADR-RES ovarian = conditions: 10 µM unless noted
OVCAR-8 ovarian = conditions: 10 µM unless noted
A498 renal = conditions: 10 µM unless noted
SK-OV-3 ovarian = conditions: 10 µM

| Structure (SMILES) | growth (SK-MEL-2 melanoma) | growth (EKVX NSCLC) | growth (SN12C renal) | growth (UO-31 renal) | growth (TK-10 renal) | growth (ACHN renal) | growth (CAKI-1 renal) | growth (CCRF-CEM leukemia) | growth (MOLT-4 leukemia) | growth (SR leukemia) | growth (RPMI-8226 leukemia) | growth (OVCAR-5 ovarian) | growth (OVCAR-4 ovarian) | growth (IGROV1 ovarian) | growth (OVCAR-3 ovarian) | growth (HS 578T breast) | growth (NCI/ADR-RES ovarian) | growth (OVCAR-8 ovarian) | growth (A498 renal) | growth (SK-OV-3 ovarian) [%] |
| --- | --- | --- | --- | --- | --- | --- | --- | --- | --- | --- | --- | --- | --- | --- | --- | --- | --- | --- | --- | --- |
| O=C(NC1CC1)c1cc2n(n1)CC(c1ccccc1)N2 (stereo not given) | 99.9% | 83.7% | 102% | 95.8% | 102% | 106% | 91.4% | 108% | 109% | 104% | 112% | 95.9% | 104% | 100% | 112% | 83.8% | 104% |  |  |  |
| O=C1CCC(N2Cc3c(C#CCCCNC(=O)c4cc5c(o4)C(=O)c4ccccc4C5=O)cccc3C2=O)C(=O)N1 (stereo not given) | -26.6% (active) | 64.4% | -92.2% (active) | 86.4% | 101% | 71.7% | 78.7% | 12.3% | 8.52% (active) | 12.1% |  | 20.2% | -98.5% (active) | -5.62% (active) | -37.3% (active) | -32.8% (active) | 89.6% | 4.59% (active) |  |  |
| CCCCCCCCCCCCCCn1c2ccccc2c2c3c(c4c5cc(OC)ccc5oc4c21)C(=O)NC3=O | 113% | 105% | 101% | 88.5% | 109% | 103% | 93.2% | 103% | 123% | 114% | 112% | 100% |  | 106% | 110% | 95.6% | 107% | 103% |  |  |
| NS(=O)(=O)c1ccc(C(=O)N/N=C(\CS(=O)(=O)c2ccccc2)c2cc3cc(Br)ccc3o2)cc1 | 100% | 103% | 89% | 101% | 107% | 99.3% | 89.9% | 118% | 137% | 127% | 98.3% | 99.8% |  | 92.5% | 94.5% | 80.7% | 98% | 75.2% |  |  |
| COc1ccc(OC2=CC(=O)c3ccc(C)nc3C2=O)cc1 | 99.5% | 96.5% | 88.3% | 92.3% | 112% | 51.4% | 82.5% | 18.5% | 66.5% | 51.2% | 79.7% | 114% |  | 87.8% | 72.3% | 83.2% | 87.5% | 80.7% |  |  |
| O=c1[nH]c(=S)c2c(n1CCCO)CCC2 | 99.8% | 91.2% | 99.7% | 89.9% | 102% | 103% | 93.2% | 103% | 104% | 97% | 101% | 99.4% | 102% | 103% | 110% | 99.8% | 103% | 102% |  |  |
| COc1ccc(/C=N\N2CCOCC2)cc1OC1CCCC1 | 106% | 89.4% | 101% | 82% | 101% | 104% | 94.1% | 106% | 122% | 101% | 103% | 103% | 97.6% | 107% | 114% | 90.7% | 106% | 104% |  |  |
| Cc1cccc2c(=O)c3c(sc12)c(NCCCN)nc1ccccc13 | 89.2% | 40.6% | 22.1% | 19.6% | 29% | -82.9% (active) | 4.76% (active) | 2.89% (active) |  | -5.48% (active) | -29.9% (active) | 51.7% | 47.4% | -24.1% (active) |  | 24.6% | 24% | 27.3% |  |  |
| CCCN1CCN(c2ccc3nc(-c4ccc5nc(-c6ccc(C(F)(F)F)cc6)[nH]c5c4)[nH]c3c2)CC1 | 7.45% (active) | -34.3% (active) | -69.2% (active) | 79.7% | -13% (active) | -99.9% (active) | 59% | -21.1% (active) | -38.6% (active) |  | -29.9% (active) | -25% (active) | -82.5% (active) | -83.5% (active) | -96.9% (active) | 4.6% (active) | 74% | -38% (active) |  |  |
| O=C1c2c(c3c4cc(Br)ccc4[nH]c3c3ccc4ccccc4c23)C(=O)N1O | 106% | 87.3% | 92.2% | 101% | 117% | 73.3% | 69.6% | 54.1% | 68.5% | 33.9% | 58.9% | 111% |  | 70.2% | 107% | 117% | 98.1% | 84.1% |  |  |
| CCOC(=O)c1cnn(CC(O)c2ccc(F)cc2)c1NC(=O)Nc1ccccc1F (stereo not given) | 111% | 101% | 106% | 71.5% | 103% | 98.3% | 83.7% | 96.9% | 91.8% | 105% | 82.9% | 101% | 81.7% | 101% | 107% | 97.3% | 101% | 104% |  |  |
| O=C(N/N=C(\CS(=O)(=O)c1ccccc1)c1cc2ccccc2oc1=O)c1ccccc1 | 115% | 101% | 101% | 94% | 119% | 101% | 96.4% | 106% | 115% | 101% | 112% | 101% |  | 109% | 111% | 106% | 107% | 100% |  |  |
| CN1CCN(c2ccc3nc(-c4ccc5nc(-c6ccc(C(F)(F)F)cc6)[nH]c5c4)[nH]c3c2)CC1 | 103% | 81.6% | 80.3% | 105% | 101% | 55.6% | 43% | 21.2% | 47.2% | -18.5% (active) | -9.04% (active) | 110% |  | 71.2% | -17.3% (active) | 26.4% | 102% | 65.5% |  |  |
| COc1cccc(C2CC(=O)Nc3cc4c(cc32)OCO4)c1OC (stereo not given) | 88.3% | 110% | 103% |  | 87% | 91.8% | 78.4% | 82.1% | 87.1% | 86.2% | 79.2% | 98.8% | 95% | 93.4% | 99.7% | 93.1% | 92.2% | 98.6% | 77.6% | 102 |
| Cc1c(C(=O)Nc2nc(-c3ccccc3)cs2)nnn1-c1cccc2ccccc12 | 48.2% [50 µM] | 39.3% [50 µM] | 67.9% [50 µM] | 49.7% [50 µM] |  | 58.1% [50 µM] | 35.8% [50 µM] | 47.2% [50 µM] | 30.4% [50 µM] | 29.2% [50 µM] |  | 86.8% [50 µM] | 23.7% [50 µM] | 69.9% [50 µM] |  | 79.5% [50 µM] | 65.1% [50 µM] | 50.9% [50 µM] | 58.5% [50 µM] |  |
| COc1ccc(-c2nn(-c3ccc(NC(=O)c4ccc(Cl)c(Cl)c4)cc3)cc2-c2ccncc2)cc1Cl | 43.5% | 56.4% | 80.5% | 2.82% (active) |  | 52.6% | -13.7% (active) | 37.4% | 13.8% | 27.4% | -35.4% (active) | 60.9% | 79.5% | 61.9% | 56.7% |  |  | 63.8% | -0.135% (active) | 65.6 |
| Fc1c[c-]c(-c2ccccn2)c(F)c1.Fc1c[c-]c(-c2ccccn2)c(F)c1.[Cl][Pt+].[Cl][Pt+].c1ccc([PH+](C[PH+](c2ccccc2)c2ccccc2)c2ccccc2)cc1 | 8.6% (active) | 12.4% | 5.5% (active) | 75.9% |  | 89.3% | 41.4% |  | 23.4% |  |  | 49.2% | 6.98% (active) | 21.2% | 7.81% (active) | 26.1% | 97.9% | 15.1% | 21.6% |  |
